An excerpt weighted towards active compounds, which were near 7.8% of everything screened.
Marburg entry inh: blocks Marburg virus binding to or entry into cells. Marburg virus pseudotyped entry inhibition, cell reporter. Potency, µM (highest dose often 37.8 µM), actives largely listed as inhibitors. 300,000 tested, 1.8% active. AID 540276; calls by dose curve; tested in HEK293 cells
Vaccinia Venus: inhibitors of vaccinia virus (Venus reporter); Vaccinia virus Venus reporter expression, fluorescence; 330,000 tested, 0.46% active; AID 720580; Potency, µM (top dose mostly 36.5 µM), hits mostly inhibitors; calls by dose curve; tested in A549 cells; also: nearly all actives have a fitted effect of over 30% in size
HCMV inh: inhibitors of human cytomegalovirus; AID 1259415; HFF cells, HCMV-luciferase reporter, 72 h; hits give low values; 410,000 tested, 4.5% active; activity change, negative = inhibition, % at 57.5 µM; in the data active = activity change below about -60%; inconclusive = no clear call, values can overlap the other calls; inactive = above about -39%
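Human foreskin fibroblasts infected with luciferase-reporter HCMV at MOI 1 PFU/cell, compounds at two doses. Luciferase measured 72 h post infection; normalized to buffer-only basal and Salinomycin (10uM) controls.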
HCV inhibitor: HCV inhibition; Huh7.5.1 HCVcc-Cre infection, luciferase reporter, 44 h; Potency, µM (doses to about 41.8 µM), hits mostly inhibitors; 340,000 tested, 3.4% active; active = well fitted inhibition curve with a large enough effect; inconclusive = small, poorly fitted or top-dose-only effect, or another doubt; inactive = no such curve, though single readings can be large or run the other way
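Seed cells (1,000/well) for 4 h; treat with compound and infect with HCVcc-Cre, moi about 0.5. Incubate 44 h, then detect luciferase activity.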
Vaccinia mCherry: vaccinia inhibition (mCherry reporter); Vaccinia virus mCherry reporter infection, fluorescence; Potency, µM (top dose mostly 36.5 µM), usual class: inhibitors; 310,000 tested, 0.63% active; calls by dose curve; tested in A549 cells; also: nearly all actives have a fitted effect of over 35% in size
LASV entry inh: blocks Lassa virus binding to or entry into cells; Lassa virus pseudotype entry inhibition, cell reporter; Potency, µM (titrated, usually from 37.9 µM), hits mostly inhibitors; 300,000 tested, 1.2% active; AID 540256; calls by dose curve; tested in HEK293 cells; also: nearly all actives have a fitted effect of over 50% in size
Large screens that a line does not name were inactive.

CCCCCn1c(CCNC(=O)c2cccc(C)c2)nc2ccccc21	Marburg entry inh inconclusive (no result: HCV inhibitor)
CC(C)(C)c1ccc(OCCC(=O)Nc2ccc(N3CCOCC3)cc2N2CCOCC2)cc1	Marburg entry inh inconclusive, HCV inhibitor inconclusive, Vaccinia mCherry 12.6µM, LASV entry inh inconclusive
Cc1ccc(C(=O)NNC(=S)NC(=O)c2ccccc2)cc1	Vaccinia Venus inconclusive, HCMV inh -85.4, HCV inhibitor inconclusive, Vaccinia mCherry inconclusive, LASV entry inh inconclusive
CCN1CCN(c2ccc(NC(=O)CCc3c(C)nc4c(-c5ccc(F)cc5)c(C)nn4c3C)cc2)CC1	Vaccinia Venus inconclusive, HCMV inh -60, HCV inhibitor 2.5µM, Vaccinia mCherry inconclusive (no result: Marburg entry inh, LASV entry inh)
Cc1nn2c(N3CCN(C)CC3)cc(C(C)(C)C)nc2c1-c1ccccc1	Marburg entry inh 10µM, HCMV inh -66.9, HCV inhibitor inconclusive, LASV entry inh inconclusive
COc1cc(OC)c(Nc2c3c(nc4nc(-c5cccs5)nn24)CCCC3)cc1Cl	LASV entry inh inconclusive (no result: Marburg entry inh, HCV inhibitor)
O=C(NC1CCCCC1)c1ccc(-c2ccccc2F)o1	Marburg entry inh inconclusive, HCV inhibitor 0.708µM, LASV entry inh inconclusive
Nc1ncn(C2O[C@H](CO)[C@@H](O)[C@H]2O)c(=O)n1 (stereo not given in full)	none (no result: Marburg entry inh, Vaccinia Venus, HCMV inh, Vaccinia mCherry, LASV entry inh)
CCOc1ccc(NC(=O)N(Cc2c[nH]c3ccccc23)C2CCCCCC2)cc1	Marburg entry inh inconclusive (no result: HCV inhibitor)
Cc1c(Cl)ccc2sc(NC(=O)c3ccc(S(=O)(=O)N4CCCc5ccccc54)cc3)nc12	none (no result: Marburg entry inh, HCV inhibitor)
O=C(c1cc2ccc3cccnc3c2[nH]1)N1CCN(c2cccc(Cl)c2)CC1	none (no result: Marburg entry inh, HCV inhibitor)
CCOc1ccc(/C=C/c2ccc3ccccc3[n+]2C)cc1OCC	none (no result: Marburg entry inh, HCMV inh, HCV inhibitor, LASV entry inh)
CCN(CC)CCNc1nc(-c2cccs2)c(CC(=O)O)s1	Marburg entry inh inconclusive, HCMV inh -87
CCC1CN(C(=O)NCc2ccccc2)c2cc(Cl)ccc2O1 (stereo not given)	HCV inhibitor 5.6µM (no result: Marburg entry inh)
COC(=O)c1c(C)oc2ccc(N(C(=O)c3ccncc3)S(=O)(=O)c3ccc(Br)cc3)cc12	LASV entry inh inconclusive (no result: Marburg entry inh, HCV inhibitor)
c1ccc2cc(N3CCCCC3)ccc2c1	Vaccinia mCherry inconclusive
O=C(NCc1ccncc1)c1ccc(Oc2ccccc2)cc1	HCV inhibitor inconclusive
CCN(c1ccc(NC(=O)c2ccc(N3CCCC3=O)cc2)cc1)C(C)C	Marburg entry inh inconclusive, HCMV inh -70.1, HCV inhibitor inconclusive, LASV entry inh inconclusive
COc1cc(=O)n2c(c1C(=O)NCc1ccco1)CCN(C(=O)c1c(F)ccc(F)c1F)CC2	none (no result: Marburg entry inh, HCMV inh, HCV inhibitor, LASV entry inh)
CCOc1cc(CNC(=O)C2CCN(c3nc4ccccc4[nH]3)CC2)cc(OCC)c1OCC	none (no result: Marburg entry inh, HCV inhibitor)
COc1ccccc1-c1c(C)nn2c(N3CCCCCC3)cc(C)nc12	Marburg entry inh inconclusive, Vaccinia Venus inconclusive, HCMV inh -95.9, HCV inhibitor 12.6µM, Vaccinia mCherry inconclusive, LASV entry inh inconclusive
CC(NC(=O)c1ccc([N+](=O)[O-])cc1Cl)C1CC2CCC1C2 (stereo not given)	none
COc1cccc(CSc2nc3cc(OC)c(OC)cc3c3nc(CCn4nc(C)cc4C)nn23)c1	none (no result: HCV inhibitor)
Cc1ccc(-c2nn3c(C)nnc3s2)cc1NC(=O)c1ccc(Br)o1	none (no result: Marburg entry inh, LASV entry inh)
C[C@H]1O[C@@H](n2cc(F)c(=O)[nH]c2=O)[C@H](O)[C@H]1O	none (no result: Vaccinia Venus, HCMV inh, HCV inhibitor, Vaccinia mCherry)
CCN1CCc2c(sc(-n3cccc3)c2C(C)NC(=O)Nc2ccc(C(=O)OC)cc2)C1 (stereo not given)	none (no result: Marburg entry inh, HCV inhibitor)
Cc1nn(-c2cccc(Cl)c2)c2nc(-c3ccncc3)cc(C(=O)N3CCOCC3)c12	HCV inhibitor 7.94µM, LASV entry inh inconclusive
O=C(NNC1OC(CO)C(O)C(O)C1O)c1cccnc1 (stereo not given)	HCMV inh -62
Cc1ccc(Cn2ccnc2SCC(=O)Nc2nc3ccccc3s2)cc1	none (no result: Marburg entry inh, HCV inhibitor)
Cc1c(-c2ccc(Cl)cc2)c(=O)oc2ccc(OC(=O)N3CCOCC3)cc12	HCMV inh inconclusive (no result: Marburg entry inh, HCV inhibitor)

Screening results from PubChem.
